Results from PubChem BioAssay AID686979 (National Center for Advancing Translational Sciences (NCATS), 2013).
Hit rate of the full screen: of about 420,000 compounds, about 50,000 (12%) were called active. Another 26% or so got no clear call; they are omitted. The call rests on the fitted dose curve; in most records, active means well fitted inhibition curve with a large enough effect; inconclusive means small, poorly fitted or top-dose-only effect; inactive means flat fitted curve, though single readings scatter. The full list was thinned out, with actives kept by preference.

Test: qHTS for Inhibitors of human tyrosyl-DNA phosphodiesterase 1 (TDP1): qHTS in cells in presence of CPT; further: nearly all actives have a fitted effect of over 55% in size
Conditions: chicken DT40 Tdp1-/-;hTDP1 cells + 20 nM CPT, ATP luminescence, 48 h; series mostly up to 46.2 µM; activity change, negative = growth inhibition: at the top concentration
From the text: Human tyrosyl-DNA phosphodiesterase 1 (TDP1) is a novel repair gene, and we propose to use it as a new target for anticancer drug development. TDP1 is not an essential protein, but under treatment with topoisomerase I poison (camptothecin: CPT), TDP1 works as a critical factor for cell survival. To directly identify novel TDP1 inhibitors active in a cellular environment, we have knocked-out the Tdp1 gene in chicken DT40 cells (Tdp1-/-) and generated a complemented counterpart cells that contains a stable transfection of the human TDP1 gene (Tdp1-/-;hTDP1 cells). For the primary screen, Tdp1-/-;hTDP1 cells will be exposed to small molecules in the presence or absence of CPT, and their growth kinetics will be evaluated after 48 hours by measuring ATP activity. […] The hit compounds will then be evaluated in the presence or absence of CPT using Tdp1-/- cells. […] In tertiary assays, biochemical gel-based assays will be used to assess whether the hit compounds specifically target TDP1. To this end, we have screened this cell line against the MLSMR in two primary screens. In one screen we add CPT and in the other we screen in the absence of CPT; this AID represents the screen where CPT was present. NIH Chemical Genomics Center [NCGC] NIH Molecular Libraries Probe Centers Network [MLPCN] MLPCN Grant: MH095538 Assay Submitter (PI): Yves Pommier, NCI
DT40-hTDP1 cells with 20 nM Camptothecin (add 20 microL of 1 mM CPT stock in 1 L of cell culture medium) were dispensed at 400 cells/5microL/well in tissue culture treated 1536-well white wall/solid bottom assay plates (Greiner Bio-One North America, NC, U.S.A.) using a Multidrop Combi 8 channel dispenser (Thermo Fisher, Waltham, MA, USA). 23 nL compounds and controls were transferred using the pin tool (Kalypsys, San Diego, CA, USA) to the assay plates. The assay plates were then incubated at 37 masculineC for a minimum 48 hr. Three microL of Cell Titer Glo solution was added to the plates and incubated at RT in dark for 30 min. Luminescence was read using ViewLux (Perkin Elmer) with 1 sec exposure slow speed, high gain and 2x binning.
On the % scale 0 is the no-effect control and ±100 the full control effect; potency means the concentration at half of the fitted maximal effect.

Row | SMILES | activity change, negative = growth inhibition | Potency
1 | N#Cc1cccc(CN2CCC(=O)N(CCO)CC2)c1 | 4.69% (inactive) | 
2 | CC(=O)Nc1nc(N(C)C)nc(N(C)C)n1 | 2.3% (inactive) | 
3 | Cc1nn(-c2ccccc2)c(C)c1/C=C/C(=O)OC(C)C(N)=O (stereo not given) | 0.211% (inactive) | 
4 | O=C(NCCc1ccccc1)C(=O)NCC(c1ccco1)S(=O)(=O)c1ccccc1 (stereo not given) | -27.8% (inactive) | 
5 | COC(=O)COc1ccc2oc(=O)cc(C)c2c1 | 11.2% (inactive) | 
6 | COc1ccc(OC)c(/C=C/C(=O)OCC(=O)Nc2ccc3c(c2)OCCO3)c1 |  | 20.6 µM (active)
7 | O=C(NCCCc1ccccc1)C1CCC(CNc2c(N3CCCCC3)c(=O)c2=O)CC1 (stereo not given) | 4.19% (inactive) | 
8 | O=C(N/N=C/c1ccc([N+](=O)[O-])cc1)C(=O)N1CCCC1 | -9.59% (inactive) | 
9 | COc1ccc(S(=O)(=O)N2CCN(C(C)C(=O)Nc3ccc(C(C)C)cc3)CC2)cc1 (stereo not given) |  | 29.1 µM (active)
10 | COC(=O)C1(C(=O)OC)C/C=C\CN(S(=O)(=O)c2ccccc2[N+](=O)[O-])CCC1 | -27.1% (inactive) | 
11 | Cc1cccc(C(=O)NNC(=O)CSc2nnc(C(C)C)n2C)c1 | -15.2% (inactive) | 
12 | COc1ccccc1NC(=O)c1oc2ccccc2c1NC(=O)C(C)C |  | 10.3 µM (active)
13 | CCCNC(=O)c1cc(C2CCCCN2S(=O)(=O)c2ccc(C#N)cc2)on1 (stereo not given) | -6.93% (inactive) | 
14 | CC(C)=CCC/C(C)=C/C(=O)O | -5.06% (inactive) | 
15 | O=C(c1ccc2c(c1)OCO2)N1CCN(C(=O)c2ccco2)CC1 | -1.13% (inactive) | 
16 | CCCCOc1ccc(-c2nnc(-c3ccco3)o2)cc1 | -21.4% (inactive) | 
17 | COc1ccc(NC(=S)N2CCC(NC(=O)c3cccc(F)c3)CC2)cc1 | -22.8% (inactive) | 
18 | CC(=O)NC1=NN(C(C)=O)C(C)(c2ccc(Cl)s2)S1 (stereo not given) |  | 6.51 µM (active)
19 | Cc1ccc(NC(=O)CC2S/C(=N/N=C3\CCCc4ccccc43)NC2=O)cc1 (stereo not given) | -0.71% (inactive) | 
20 | CCN1C(=O)[C@H]2[C@@H](c3ccccc3)N[C@]3(CCCN(Cc4ccc(C)cc4)C3=O)[C@H]2C1=O | -10.5% (inactive) | 
21 | O=C(CSc1nc(Nc2ccccc2)nc(N2CCOCC2)n1)Nc1cc(Cl)ccc1O |  | 25.9 µM (active)
22 | c1ccc(-c2ccc(OCCN3CCOCC3)cc2)cc1 | -8.28% (inactive) | 

Row | SMILES | activity change, negative = growth inhibition | Potency
23 | COc1ccc(-c2[nH]c3c(c2-c2c(-n4cccc4)n(C)c(=O)n(C)c2=O)c(=O)n(C)c(=O)n3C)cc1 | -19.5% (inactive) | 
24 | COc1ccc(N(C)S(=O)(=O)c2cccc3nsnc23)cc1 | 11.3% (inactive) | 
25 | Cc1cc(NC(=O)CSc2nnnn2-c2ccc(F)cc2)no1 | -0.0128% (inactive) | 
26 | O=c1[nH]c2ccccc2n2c(-c3ccccc3)nnc12 |  | 20.6 µM (active)
27 | CC1CCc2c(c3ccccc3[nH]c2=O)O1 (stereo not given) | 1.58% (inactive) | 
28 | CC(OC(=O)c1ccc(NC(=O)CC#N)cc1)C(=O)Nc1ccc(S(=O)(=O)N2CCCC2)cc1 (stereo not given) | -20% (inactive) | 
29 | CCCOC(=O)Cc1c(O)c2ccccc2[nH]c1=O | -11.3% (inactive) | 
30 | NC(=O)c1c(NC(=O)c2ccccc2)sc2c1CCCC2 | -16.3% (inactive) | 
31 | COc1ccc(-c2noc(CSc3ccc(C)cc3)n2)cc1 | -20.1% (inactive) | 
32 | Cc1cc(C)nc(N/N=C/c2c(CO)cnc(C)c2O)n1 | 0.526% (inactive) | 
33 | O=c1[nH]cnc2c1c(-c1ccccc1)cn2-c1ccc(F)cc1 | -11.8% (inactive) | 
34 | O=C(CCn1nnc2ccccc21)OCC(=O)c1ccc([N+](=O)[O-])cc1 | -22.6% (inactive) | 
35 | Cc1ccc(Cn2c(=O)n(CCCC(=O)NCc3ccccc3Cl)c(=O)c3ccccc32)cc1 | -13.5% (inactive) | 
36 | O=C(CN1C(=O)/C(=C\c2ccc(C(F)(F)F)cc2)Sc2ccccc21)NCc1ccco1 |  | 18.4 µM (active)
37 | COc1ccc(N=C(C)c2sc3ccccc3c2O)cc1 | 3.55% (inactive) | 
38 | CC(OC(=O)c1cc2ccccc2[nH]1)C(=O)N(C)c1ccccc1 (stereo not given) | -28.6% (inactive) | 
39 | Cc1ccc(/C=C/C(=O)Nc2ccc([N+](=O)[O-])c(NC(=O)/C=C/c3ccc(C)o3)c2)o1 |  | 11.6 µM (active)
40 | CCN1CCN(c2cc(C)c3cc(NC(=O)c4cc(Cl)ccc4OC)ccc3n2)CC1 |  | 4.61 µM (active)
41 | CCn1c(SCC(=O)N/N=C/C=C/c2ccccc2[N+](=O)[O-])nnc1-c1ccccc1 | -26.3% (inactive) | 
42 | CN(C)C(=S)N=c1ssc(=S)n1Cc1ccco1 |  | 1.64 µM (active)
43 | COc1ccc(CNC(=O)CCCn2nc(C)c([N+](=O)[O-])c2C)cc1 | 3.66% (inactive) | 
44 | CCCOc1ccccc1C1CC(=O)Nc2cc3c(cc21)OCO3 (stereo not given) |  | 2.31 µM (active)

Row | SMILES | activity change, negative = growth inhibition | Potency
45 | CCn1cc(C(=O)N2CCN(c3cc(Cl)ccc3C)CC2)c(=O)c2cc(S(=O)(=O)N3CCCC3)ccc21 |  | 23.1 µM (active)
46 | CS(=O)(=O)c1ccc(C(=O)OCC(=O)NNC(=O)COc2ccc(Cl)cc2)cc1 | 6.33% (inactive) | 
47 | CCN1CCN(C(c2ccc(C)cc2)c2c(O)cc(C)n(Cc3ccco3)c2=O)CC1 (stereo not given) | 4.97% (inactive) | 
48 | COc1ccc(NC(=O)C(Br)C(C)C)cc1 (stereo not given) | 1.83% (inactive) | 
49 | CC(=O)N1CCN(C(=O)C2(NC(=O)Nc3ccc(C)cc3)CCCCC2)CC1 | 14.9% (inactive) | 
50 | COC(=O)c1ccc(COC(=O)CNC(=O)c2cccc(OC)c2)o1 | 1.46% (inactive) | 
51 | O=C(CCCCCNC(=O)c1ccccc1)N/N=C/c1ccccc1 | -4.67% (inactive) | 
52 | CCn1c(C)c(C)c2cc(C(=O)NCCc3cc(OC)ccc3OC)ccc21 |  | 20.6 µM (active)
53 | O=C(Nc1cccc([N+](=O)[O-])c1)Nn1cnnc1 | -8.2% (inactive) | 
54 | Cc1oc2cc(Br)c(O)c(Br)c2c1C(=O)c1ccccc1 | 10.4% (inactive) | 
55 | O=C(CN1C(=O)NC2(CCCCCC2)C1=O)NCc1ccc(F)cc1 | 14% (inactive) | 
56 | CCc1nn(CCCN2CCN(c3cccc(Cl)c3)CC2)c(=O)n1CCOc1ccccc1 |  | 11.6 µM (active)
57 | O=C(CCc1nc(CN2CCN(S(=O)(=O)c3ccc(Br)cc3)CC2)no1)N1CCCCC1 | -23.4% (inactive) | 
58 | CCOC(=O)c1ccc(NC(=O)c2c(N)n(C)c(=O)[nH]c2=O)cc1 | -12.4% (inactive) | 
59 | CC1=C(c2ccc(F)cc2)S(=O)(=O)N=C1N1CCC(C(=O)NCCc2ccccc2C)CC1 | -2.27% (inactive) | 
60 | Cc1cc(C)cc(OCC(=O)Nc2c(C(=O)c3ccccc3)oc3ccccc23)c1 | -27.4% (inactive) | 
61 | CCCCC(=O)N/N=C(\C)CC(=O)Nc1cc(Cl)ccc1OC | -9.87% (inactive) | 
62 | Cc1c(C)n(Cc2ccc(Cl)cc2)c2ccc(C(=O)NCCCN3CCOCC3)cc12 |  | 23.1 µM (active)
63 | COc1ccc(NC(=O)NNC(=O)COc2cc(C)c(Cl)c(C)c2)c(OC)c1 | -9.26% (inactive) | 
64 | Cc1cc(C)cc(NC(=O)CCCc2nc(-c3ccccc3Cl)no2)c1 | -7.11% (inactive) | 
65 | CCCOc1ccc(C(=O)C(CCC(CNCC)C(=O)c2ccc(OCCC)cc2)CNCC)cc1 (stereo not given) |  | 0.651 µM (active)
